Out of some 39,000 compounds screened, about 3,300 (8.5%) were called active. The entries come from a sample that favours actives as a whole.

The experiment concerns HepG2. Briefly: cytotoxicity call (relative viability < 0.9). As to conditions: 10 µM.
In the case of `COc1ccc(S(=O)(=O)N(C)C[C@@H]2Oc3ccc(NC(=O)Nc4cccc5ccccc45)cc3C(=O)N([C@H](C)CO)C[C@@H]2C)cc1`, the cytotoxicity call was “inactive”.

For `COc1ccc(C(=O)Nc2ccc3c(c2)C(=O)N(C)[C@@H]2CC[C@H](CC(=O)NCC4CC4)O[C@H]2CO3)cc1`, the cytotoxicity call is “active”.

Regarding `C[C@@H]1CCCCO[C@@H](CN(C)Cc2ccccc2)[C@@H](C)CN([C@H](C)CO)C(=O)c2cc(NC(=O)Nc3ccccc3)ccc2O1`, the cytotoxicity call is “inactive”.

For the molecule `COc1ccc(S(=O)(=O)Nc2ccc3c(c2)C(=O)N([C@H](C)CO)C[C@@H](C)[C@@H](CN(C)S(=O)(=O)c2ccc(C)cc2)O3)cc1`, the cytotoxicity call is “inactive”.

As for `C[C@@H]1CN([C@H](C)CO)C(=O)Cc2cc(NC(=O)C3CCCCC3)ccc2O[C@H]1CN(C)Cc1ccc(Oc2ccccc2)cc1`, the cytotoxicity call is “inactive”.

As for `CC1CC(OC(=O)c2ccccc2O)CC(C)(C)C1` (centres undefined), the cytotoxicity call is “active”.

Take `O=C(O)CN1C(=O)c2cccc3cccc(c23)C1=O`: the cytotoxicity call is “inactive”.

For the molecule `C[C@@H]1CN([C@H](C)CO)S(=O)(=O)c2ccc(C#CC3(O)CCCC3)cc2O[C@@H]1CN(C)C(=O)c1ccccc1`, the cytotoxicity call was “inactive”.

As to `O=S(=O)(O)NC1CCCCC1` [listing 2 of 2 here], the cytotoxicity call is “inactive”.

As to `CC(C)NC(=O)c1cccc2cccc(Sc3ccccc3)c12`, the cytotoxicity call is “inactive”.

For the molecule `C[C@H]1CN([C@@H](C)CO)C(=O)c2cccc(NS(=O)(=O)c3ccccc3)c2O[C@H]1CN(C)Cc1ccc(Cl)c(Cl)c1`, the cytotoxicity call was “inactive”.

On to `O=C(C[C@@H]1C[C@@H]2c3cc(NC(=O)Nc4ccc(C(F)(F)F)cc4)ccc3O[C@@H]2[C@@H](CO)O1)NCc1ccc(Cl)cc1`, for which the cytotoxicity call was “inactive”.

As for `CC(C)N1C[C@H](C)[C@@H](CN(C)Cc2ccc(Oc3ccccc3)cc2)Oc2c(NC(=O)C3CCN(C)CC3)cccc2C1=O`, the cytotoxicity call is “active”.

`CC(C)NC(=O)Nc1cccc2c1O[C@H](CN(C)Cc1ccc(Oc3ccccc3)cc1)[C@@H](C)CN([C@@H](C)CO)C2=O`: the cytotoxicity call is “active”.

In the case of `COc1ccc(NC(=O)Nc2ccc3c(c2)CC(=O)N([C@H](C)CO)C[C@@H](C)[C@@H](CN(C)Cc2ccc(Cl)c(Cl)c2)O3)cc1`, the cytotoxicity call is “inactive”.

Consider `O=C(C[C@@H]1CC[C@H]2[C@@H](COC[C@@H](O)CN2Cc2cc(F)ccc2F)O1)N[C@H]1CCN(Cc2ccccc2)C1`, for which the cytotoxicity call is “inactive”.

As for `C[C@@H]1CN([C@@H](C)CO)C(=O)Cc2cc(NC(=O)NC3CCCCC3)ccc2O[C@@H]1CN(C)Cc1ccc(-c2ccccc2)cc1`, the cytotoxicity call is “inactive”.

For the molecule `COCC(=O)Nc1ccc2c(c1)OC[C@H](C)N(C(=O)Cc1ccccn1)C[C@H](C)[C@@H](OC)CN(C)C2=O`, the cytotoxicity call is “inactive”.

On to `COc1ccc2c3c(n(c2c1)C)[C@@H](CO)N(C[C@]13CCN(CC1)C(=O)c1ccccc1F)C(=O)Nc1ccc(cc1)F`, for which the cytotoxicity call is “inactive”.

With `O=C1NC(=O)[C@H]2CC[C@H]2N1`, the cytotoxicity call is “inactive”.

Regarding `C[C@H]1CN([C@@H](C)CO)C(=O)Cc2cc(NC(=O)CCCCCC(=O)Nc3ccccc3N)ccc2O[C@H]1CN(C)Cc1ccc(-c2ccccc2)cc1`, the cytotoxicity call was “active”.

Consider `C[C@@H]1CCCCO[C@@H](CN(C)S(=O)(=O)c2ccccc2)[C@@H](C)CN([C@H](C)CO)C(=O)c2cc(NC(=O)Nc3ccc4c(c3)OCO4)ccc2O1`, for which the cytotoxicity call is “inactive”.

Regarding `C[C@@]1(c2ccc3c(c2)OCCO3)NC(=O)NC1=O`, the cytotoxicity call was “inactive”.

On to `Nc1c(O)cccc1C(=O)O`, for which the cytotoxicity call was “inactive”.

Take `C[C@H](CO)N1C[C@H](C)[C@H](CN(C)Cc2ccc(-c3ccccc3)cc2)Oc2c(NC(=O)c3ccncc3)cccc2C1=O`: the cytotoxicity call is “inactive”.

As to `C[C@H](CO)N1C[C@H](C)[C@@H](CN(C)S(=O)(=O)c2ccc(F)cc2)Oc2c(NC(=O)c3cnccn3)cccc2C1=O`, the cytotoxicity call is “inactive”.

Regarding `C[C@@H]1CCCCO[C@@H](CN(C)Cc2ccc(C(F)(F)F)cc2)[C@@H](C)CN([C@@H](C)CO)C(=O)c2cc(NC(=O)NC3CCCCC3)ccc2O1`, the cytotoxicity call is “active”.

As to `COCC(=O)N1C[C@H](C)[C@@H](OC)CN(C)C(=O)c2ccc(NC(=O)Nc3ccccc3)cc2OC[C@H]1C`, the cytotoxicity call is “inactive”.

In the case of `CO[C@H]1CCCNC1`, the cytotoxicity call is “inactive”.

As for `Cc1ccc(S(=O)(=O)Nc2ccc3c(c2)CC(=O)N([C@H](C)CO)C[C@H](C)[C@@H](CN(C)S(=O)(=O)c2cccs2)O3)cc1`, the cytotoxicity call was “inactive”.

`COc1ccc(C(C)=O)c(O)c1`: the cytotoxicity call was “inactive”.

As for `Cc1noc(C)c1S(=O)(=O)Nc1ccc2c(c1)C(=O)N([C@@H](C)CO)C[C@H](C)[C@@H](CN(C)C(=O)Nc1ccc(C(F)(F)F)cc1)OCCCC[C@H](C)O2`, the cytotoxicity call is “active”.

On to `O=C(CN1CCOCC1)NCC[C@H]1CC[C@H](NS(=O)(=O)c2ccc(Cl)cc2)[C@H](CO)O1`, for which the cytotoxicity call is “inactive”.

On to `C[C@@H]1CN([C@@H](C)CO)C(=O)c2cc(NC(=O)Cn3cnnn3)ccc2O[C@H]1CN(C)S(=O)(=O)c1ccc(Cl)cc1`, for which the cytotoxicity call was “inactive”.

As to `C[C@H]1CN([C@@H](C)CO)C(=O)c2cccc(NC(=O)Nc3ccc(C(F)(F)F)cc3)c2O[C@H]1CN(C)C(=O)Nc1cccc2ccccc12`, the cytotoxicity call was “inactive”.

Turning to `COc1ccc([Si](C)(C)[C@H]2[C@H](CC(=O)N(CCO)Cc3ccccc3)O[C@@]3(C(=O)N(Cc4cccc(N5CCC5=O)c4)c4ccccc43)[C@@H]2C)cc1`, the cytotoxicity call was “inactive”.

As to `C[C@H]1CN([C@@H](C)CO)C(=O)c2cccc(NC(=O)C3CCCCC3)c2O[C@@H]1CN(C)Cc1ccc(Cl)c(Cl)c1`, the cytotoxicity call was “active”.

For the molecule `C[C@@H]1CN([C@H](C)CO)C(=O)Cc2cc(NS(=O)(=O)c3ccc(F)cc3)ccc2O[C@H]1CN(C)C(=O)Nc1cccc2ccccc12`, the cytotoxicity call was “inactive”.

On to `N=C(N)NCCC[C@@H]1NC(=O)[C@@H](N)CSSC[C@@H](C(=O)O)NC(=O)[C@H](CC(=O)O)NC(=O)[C@@H]2CCCN2C(=O)CNC(=O)[C@H](CCCCN)NC(=O)[C@H](CC(=O)O)NC(=O)CNC1=O`, for which the cytotoxicity call is “inactive”.

Consider `O=C(C[C@@H]1CC[C@H]2[C@@H](COC[C@@H](O)CN2CC2CCOCC2)O1)N1CCOCC1`, for which the cytotoxicity call was “inactive”.

With `C[C@@H]1CCCCO[C@@H](CN(C)CC2CCCCC2)[C@H](C)CN([C@@H](C)CO)C(=O)c2cc(NC(=O)c3ccccc3)ccc2O1`, the cytotoxicity call is “inactive”.

For the molecule `COc1ccc(cc1)S(=O)(=O)N1CC[C@]2(CC1)CN([C@H](CO)c1c2c2ccc(cc2n1C)OC)C(=O)CN(C)C`, the cytotoxicity call was “active”.

Turning to `O=C1c2ccccc2[C@@]2(Cc3ccccc3N(C3CC3)C2=O)[C@H](c2ccc(CO)cc2)N1Cc1ccccc1`, the cytotoxicity call was “active”.

Take `C[C@@H](O)[C@@H](Nc1ncnc2ccccc12)C(=O)O`: the cytotoxicity call is “inactive”.

Regarding `COC(=O)[C@@H](Cc1ccc(-n2cc(COc3ccccc3/C=C(C)/C=C/C(=O)NO)nn2)cc1)N1CC(/C=C/C2CC2)=C[C@H]1[C@H](O)Cc1ccccc1`, the cytotoxicity call was “inactive”.

Regarding `N#C/C(=C\c1cccs1)c1csc2ccc(Cl)cc12`, the cytotoxicity call is “inactive”.

As for `CCCN(C)C[C@@H]1OCCCC[C@H](C)Oc2ccc(NC(=O)Nc3ccc(C(F)(F)F)cc3)cc2C(=O)N([C@@H](C)CO)C[C@@H]1C`, the cytotoxicity call was “inactive”.

On to `CO[C@@H]1CN(C)C(=O)c2cc(NC(=O)NC3CCCCC3)ccc2OC[C@H](C)N(CCc2ccccc2)C[C@H]1C`, for which the cytotoxicity call is “active”.

On to `C[C@H]1CCCN(C(=O)N2c3ccccc3Sc3ccccc32)C1`, for which the cytotoxicity call is “inactive”.

Regarding `C[C@H](CO)N1C[C@H](C)[C@@H](CN(C)S(=O)(=O)c2cccs2)OCCCC[C@H](C)Oc2ccc(NC(=O)Nc3ccc(C(F)(F)F)cc3)cc2C1=O`, the cytotoxicity call was “inactive”.

Turning to `C[C@@H]1CN([C@H](C)CO)C(=O)Cc2cc(NC(=O)Nc3ccc(F)cc3)ccc2O[C@@H]1CN(C)Cc1ccc(Cl)c(Cl)c1`, the cytotoxicity call was “active”.

As to `O=S(=O)(O)NC1CCCCC1` [listing 1 of 2 here], the cytotoxicity call was “active”.

`O=[N+]([O-])c1ccc(/C=C/CN(C/C=C/c2ccc([N+](=O)[O-])cc2)CCNS(=O)(=O)c2cccc3cnccc23)cc1`: the cytotoxicity call is “inactive”.

As for `O=C(CCCCCNC(=O)OC[C@]12N=C3SCc4ccccc4CN3[C@H](c3ccccc3O1)[C@H]2COC(=O)c1ccccc1)NO`, the cytotoxicity call is “inactive”.

On to `COCC#Cc1cnc2c(c1)C(=O)N([C@@H](C)CO)C[C@H](C)[C@@H](CN(C)C(=O)Nc1ccccc1OC)O2`, for which the cytotoxicity call was “inactive”.

As for `O=C(O)c1ccc2nc(O)c(=O)[nH]c2c1`, the cytotoxicity call was “inactive”.

For the molecule `C[C@H]1CCCCO[C@@H](CN(C)Cc2ccc3c(c2)OCO3)[C@@H](C)CN([C@@H](C)CO)C(=O)c2cc(NC(=O)Nc3ccc4c(c3)OCO4)ccc2O1`, the cytotoxicity call is “inactive”.

For the molecule `COCC#Cc1cnc2c(c1)C(=O)N([C@@H](C)CO)C[C@@H](C)[C@H](CN(C)C(=O)c1ccc3c(c1)OCO3)O2`, the cytotoxicity call was “inactive”.

For `CC1=NCCC2c3ccc(O)cc3NC12` (centres undefined), the cytotoxicity call is “active”.

On to `C[C@@H]1CN([C@@H](C)CO)C(=O)c2cc(NC(=O)CCC(F)(F)F)ccc2O[C@@H](C)CCCCO[C@H]1CN(C)Cc1ccc(Cl)c(Cl)c1`, for which the cytotoxicity call was “inactive”.

`C/C=C/c1ccc2c(c1)O[C@H](CN(C)S(=O)(=O)c1ccccc1OC)[C@@H](C)CN([C@H](C)CO)S2(=O)=O`: the cytotoxicity call is “inactive”.

`COc1ccc(NC(=O)Nc2ccc3c(c2)C(=O)N([C@H](C)CO)C[C@@H](C)[C@H](CN(C)CC2CCCCC2)OCCCC[C@@H](C)O3)cc1`: the cytotoxicity call was “active”.

As for `C[C@@H]1CN([C@@H](C)CO)C(=O)c2cc(Br)cnc2O[C@@H]1CN(C)S(=O)(=O)c1ccc(F)cc1`, the cytotoxicity call was “inactive”.

Take `COc1cccc(C#Cc2cnc3c(c2)C(=O)N([C@H](C)CO)C[C@H](C)[C@@H](CN(C)C(=O)C2CCC2)O3)c1`: the cytotoxicity call is “inactive”.

These data come from the antibiotic and cytotoxicity screens of Wong et al. (2023).
